Assays:
Experiment in all cases: log2 ratio of Biotin-Ahx-Ub-VS probe labelling (fragment/DMSO); higher = less target engagement (more negative = stronger competition), active = hit call of the paper (q ≤ 0.05, log2 ratio ≤ -1)
Conditions in all cases: compound concentration: 200 uM; treatment time: 3 h
[1] = molecular target: T1, ALG13 (UniProt Q9NP73)
T1 sequence (whole entry): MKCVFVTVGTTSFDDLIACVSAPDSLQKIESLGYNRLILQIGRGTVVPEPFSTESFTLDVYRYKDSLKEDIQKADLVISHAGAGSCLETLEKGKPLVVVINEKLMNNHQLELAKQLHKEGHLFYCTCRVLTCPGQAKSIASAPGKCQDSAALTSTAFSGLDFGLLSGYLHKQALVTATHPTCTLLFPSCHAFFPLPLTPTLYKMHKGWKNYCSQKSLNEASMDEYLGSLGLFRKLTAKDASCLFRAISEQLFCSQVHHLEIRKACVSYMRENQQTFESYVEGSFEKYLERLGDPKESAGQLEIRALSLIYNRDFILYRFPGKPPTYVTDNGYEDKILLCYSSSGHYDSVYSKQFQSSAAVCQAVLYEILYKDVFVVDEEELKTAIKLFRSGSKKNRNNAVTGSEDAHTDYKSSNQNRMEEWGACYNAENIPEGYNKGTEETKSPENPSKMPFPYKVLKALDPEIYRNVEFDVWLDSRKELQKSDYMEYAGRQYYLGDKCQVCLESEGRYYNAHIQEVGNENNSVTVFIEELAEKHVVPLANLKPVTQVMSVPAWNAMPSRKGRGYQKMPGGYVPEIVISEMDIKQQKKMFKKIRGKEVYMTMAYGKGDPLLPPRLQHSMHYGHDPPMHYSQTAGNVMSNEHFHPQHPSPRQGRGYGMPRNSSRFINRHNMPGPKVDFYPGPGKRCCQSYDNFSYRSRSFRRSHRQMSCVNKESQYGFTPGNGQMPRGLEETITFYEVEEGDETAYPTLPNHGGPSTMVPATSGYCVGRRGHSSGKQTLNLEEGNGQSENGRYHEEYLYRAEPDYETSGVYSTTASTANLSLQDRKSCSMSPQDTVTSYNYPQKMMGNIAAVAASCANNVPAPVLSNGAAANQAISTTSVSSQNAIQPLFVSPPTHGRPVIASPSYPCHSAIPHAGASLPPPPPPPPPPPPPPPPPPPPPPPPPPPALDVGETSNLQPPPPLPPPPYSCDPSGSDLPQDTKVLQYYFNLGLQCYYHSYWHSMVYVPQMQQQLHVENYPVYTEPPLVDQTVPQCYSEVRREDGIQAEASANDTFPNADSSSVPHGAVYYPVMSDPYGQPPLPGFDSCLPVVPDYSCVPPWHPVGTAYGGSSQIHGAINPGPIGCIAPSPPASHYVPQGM
How it was run: (§1)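 Average log2 ratios of fragment over vehicle were obtained by unpaired t-test from global-median-normalised Spectronaut label-free quantities. Proteins with ≥2 unique peptides were included. HEK293T lysate (495 µg per sample) was treated in triplicate with fragment at 200 µM or vehicle for 3 h, then with Biotin-Ahx-Ub-VS at 0.5 µM final for 1 h, and labelled DUBs were NeutrAvidin-enriched and run by diaPASEF LC-MS/MS.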

[2] = molecular target: ATXN3 (UniProt P54252)
Sequence of ATXN3 (P54252 whole entry): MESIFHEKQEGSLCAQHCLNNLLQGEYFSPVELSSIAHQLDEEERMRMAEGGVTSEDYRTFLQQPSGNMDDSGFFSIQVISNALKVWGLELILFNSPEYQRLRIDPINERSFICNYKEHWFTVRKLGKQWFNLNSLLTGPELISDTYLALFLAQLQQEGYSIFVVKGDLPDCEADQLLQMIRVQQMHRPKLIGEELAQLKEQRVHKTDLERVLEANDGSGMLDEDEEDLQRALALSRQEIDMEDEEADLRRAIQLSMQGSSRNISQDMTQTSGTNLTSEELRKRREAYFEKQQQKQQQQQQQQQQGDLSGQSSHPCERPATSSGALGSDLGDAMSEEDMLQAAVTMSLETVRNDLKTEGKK
How it was run: as §1

[3] = molecular target: T2, BAP1 (UniProt Q92560)
T2 sequence (whole entry): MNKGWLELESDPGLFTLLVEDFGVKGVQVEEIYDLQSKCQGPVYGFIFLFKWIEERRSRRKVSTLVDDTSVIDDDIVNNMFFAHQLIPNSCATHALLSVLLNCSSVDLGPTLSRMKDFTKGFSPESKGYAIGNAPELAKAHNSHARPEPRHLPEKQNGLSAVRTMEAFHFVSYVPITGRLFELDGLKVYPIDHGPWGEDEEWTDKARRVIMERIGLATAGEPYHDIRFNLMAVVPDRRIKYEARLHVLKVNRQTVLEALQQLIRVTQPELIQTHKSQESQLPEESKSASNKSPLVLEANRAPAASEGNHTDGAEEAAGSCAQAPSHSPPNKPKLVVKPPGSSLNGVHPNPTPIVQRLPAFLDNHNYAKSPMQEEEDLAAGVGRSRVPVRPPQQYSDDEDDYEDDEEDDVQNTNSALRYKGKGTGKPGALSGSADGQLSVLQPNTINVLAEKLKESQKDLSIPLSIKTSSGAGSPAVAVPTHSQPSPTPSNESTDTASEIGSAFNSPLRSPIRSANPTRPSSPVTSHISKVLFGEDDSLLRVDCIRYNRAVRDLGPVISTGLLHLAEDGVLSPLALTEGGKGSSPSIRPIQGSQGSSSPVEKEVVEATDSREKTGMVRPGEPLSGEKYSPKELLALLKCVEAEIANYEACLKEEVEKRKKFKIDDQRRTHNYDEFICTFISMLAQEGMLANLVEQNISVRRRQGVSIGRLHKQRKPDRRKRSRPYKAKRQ
How it was run: as §1

[4] = molecular target: EIF3F (UniProt O00303)
Sequence of EIF3F (O00303 whole entry): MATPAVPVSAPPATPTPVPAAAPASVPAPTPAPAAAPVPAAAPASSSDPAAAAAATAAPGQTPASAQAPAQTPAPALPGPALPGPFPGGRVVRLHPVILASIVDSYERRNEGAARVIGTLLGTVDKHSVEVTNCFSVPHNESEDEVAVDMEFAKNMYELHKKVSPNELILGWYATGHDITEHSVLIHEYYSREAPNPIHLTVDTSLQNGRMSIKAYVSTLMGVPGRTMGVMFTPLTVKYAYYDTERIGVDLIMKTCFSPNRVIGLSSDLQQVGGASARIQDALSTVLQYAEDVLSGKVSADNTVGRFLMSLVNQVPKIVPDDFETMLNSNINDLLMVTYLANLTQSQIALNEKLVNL
How it was run: as §1

[5] = molecular target: EIF3H (UniProt O15372)
Sequence of EIF3H (O15372 whole entry): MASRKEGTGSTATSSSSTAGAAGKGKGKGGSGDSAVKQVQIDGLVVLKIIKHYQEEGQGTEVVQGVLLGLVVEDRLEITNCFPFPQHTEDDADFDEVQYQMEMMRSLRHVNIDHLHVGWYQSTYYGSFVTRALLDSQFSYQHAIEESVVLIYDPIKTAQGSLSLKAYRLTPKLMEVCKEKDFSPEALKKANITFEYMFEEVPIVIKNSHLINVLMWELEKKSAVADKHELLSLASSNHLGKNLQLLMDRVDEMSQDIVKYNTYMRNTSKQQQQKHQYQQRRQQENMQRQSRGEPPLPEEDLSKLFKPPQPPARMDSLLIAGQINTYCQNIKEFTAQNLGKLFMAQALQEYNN
How it was run: as §1

[6] = molecular target: T3, FAM105A (UniProt Q9NUU6)
T3 sequence (whole entry): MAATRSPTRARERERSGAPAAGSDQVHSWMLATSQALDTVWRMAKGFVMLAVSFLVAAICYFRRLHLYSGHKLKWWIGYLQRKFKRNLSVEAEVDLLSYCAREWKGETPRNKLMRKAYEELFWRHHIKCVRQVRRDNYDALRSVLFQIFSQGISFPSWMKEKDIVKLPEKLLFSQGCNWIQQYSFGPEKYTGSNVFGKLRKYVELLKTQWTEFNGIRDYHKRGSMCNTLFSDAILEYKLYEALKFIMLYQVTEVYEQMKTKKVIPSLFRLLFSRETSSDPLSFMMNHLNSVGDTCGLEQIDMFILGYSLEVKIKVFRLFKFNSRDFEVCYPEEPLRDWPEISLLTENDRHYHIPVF
How it was run: as §1

[7] = molecular target: OTUB1 (UniProt Q96FW1)
Sequence of OTUB1 (Q96FW1 whole entry): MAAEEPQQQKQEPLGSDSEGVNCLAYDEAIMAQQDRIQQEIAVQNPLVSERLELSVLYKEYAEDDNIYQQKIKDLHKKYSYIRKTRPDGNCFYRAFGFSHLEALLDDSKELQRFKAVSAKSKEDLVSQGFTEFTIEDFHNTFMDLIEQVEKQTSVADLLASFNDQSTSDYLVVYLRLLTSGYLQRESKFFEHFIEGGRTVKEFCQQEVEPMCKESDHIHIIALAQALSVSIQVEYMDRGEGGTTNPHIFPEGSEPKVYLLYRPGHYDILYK
How it was run: as §1

[8] = molecular target: T4, OTUD4 (UniProt Q01804)
T4 sequence (whole entry): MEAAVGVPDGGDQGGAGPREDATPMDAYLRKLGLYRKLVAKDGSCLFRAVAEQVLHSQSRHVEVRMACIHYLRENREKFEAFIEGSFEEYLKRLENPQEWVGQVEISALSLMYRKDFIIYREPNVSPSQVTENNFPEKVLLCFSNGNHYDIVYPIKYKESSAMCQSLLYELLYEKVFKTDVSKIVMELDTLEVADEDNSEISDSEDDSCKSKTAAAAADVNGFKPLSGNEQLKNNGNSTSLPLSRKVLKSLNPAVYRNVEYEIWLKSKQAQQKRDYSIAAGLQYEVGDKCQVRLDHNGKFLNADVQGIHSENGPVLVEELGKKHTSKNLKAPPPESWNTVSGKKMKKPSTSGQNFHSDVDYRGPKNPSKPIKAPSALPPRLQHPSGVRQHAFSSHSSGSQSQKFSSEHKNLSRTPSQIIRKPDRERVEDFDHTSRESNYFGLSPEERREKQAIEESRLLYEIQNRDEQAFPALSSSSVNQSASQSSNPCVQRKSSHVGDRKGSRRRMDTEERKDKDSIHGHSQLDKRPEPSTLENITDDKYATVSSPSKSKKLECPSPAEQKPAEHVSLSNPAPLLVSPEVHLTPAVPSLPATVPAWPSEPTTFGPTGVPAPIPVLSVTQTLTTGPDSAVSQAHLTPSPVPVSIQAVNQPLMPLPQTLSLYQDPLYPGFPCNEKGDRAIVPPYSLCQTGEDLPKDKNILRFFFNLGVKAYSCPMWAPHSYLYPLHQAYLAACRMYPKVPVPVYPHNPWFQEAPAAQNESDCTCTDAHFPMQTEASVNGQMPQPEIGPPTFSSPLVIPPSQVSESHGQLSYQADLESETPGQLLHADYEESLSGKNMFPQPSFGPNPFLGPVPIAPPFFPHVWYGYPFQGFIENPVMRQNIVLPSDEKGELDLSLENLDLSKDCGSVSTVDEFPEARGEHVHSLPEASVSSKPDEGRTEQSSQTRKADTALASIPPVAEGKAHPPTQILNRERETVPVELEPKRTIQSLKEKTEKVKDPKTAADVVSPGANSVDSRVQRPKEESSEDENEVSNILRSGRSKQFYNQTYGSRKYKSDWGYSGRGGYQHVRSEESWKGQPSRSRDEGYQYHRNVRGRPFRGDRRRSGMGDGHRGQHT
How it was run: as §1

[9] = molecular target: T5, OTUD5 (UniProt Q96G74)
T5 sequence (whole entry): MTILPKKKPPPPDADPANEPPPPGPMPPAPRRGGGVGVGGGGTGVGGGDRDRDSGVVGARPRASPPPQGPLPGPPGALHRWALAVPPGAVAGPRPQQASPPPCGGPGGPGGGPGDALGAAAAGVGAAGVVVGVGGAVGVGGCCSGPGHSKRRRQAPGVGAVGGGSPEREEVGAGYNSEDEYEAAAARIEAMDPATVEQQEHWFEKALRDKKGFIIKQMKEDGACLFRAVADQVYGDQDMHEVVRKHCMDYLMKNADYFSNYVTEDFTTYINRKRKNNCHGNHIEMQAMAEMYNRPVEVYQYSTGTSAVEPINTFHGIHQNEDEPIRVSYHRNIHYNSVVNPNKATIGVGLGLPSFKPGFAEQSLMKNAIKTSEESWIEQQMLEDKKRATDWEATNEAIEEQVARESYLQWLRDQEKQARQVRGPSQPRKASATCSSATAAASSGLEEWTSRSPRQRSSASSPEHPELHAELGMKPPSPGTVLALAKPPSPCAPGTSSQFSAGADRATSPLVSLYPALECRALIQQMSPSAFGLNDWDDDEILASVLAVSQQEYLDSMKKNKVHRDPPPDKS
How it was run: as §1

Measured: log2 ratio of Biotin-Ahx-Ub-VS probe labelling

O=C(CCl)N(Cc1ccsc1)C1CC1
inactive: [1] 0.115 | [2] -0.173 | [3] -0.841 | [4] -0.0964 | [5] 0.0796 | [6] -0.378 | [7] -0.191 | [8] -0.285 | [9] -0.657
